The text below walks through data of PubChem BioAssay.

Results filed as inconclusive are left out. The source made the active and inactive calls. Cut-off read from the data, not from the text of the source, unless noted: active = inhibition above about 30%; inactive = the rest.

The nature of experiment [1]: reducers of endogenous Her2 protein level, primary screen, SKBR3 breast tumor cells, AlphaScreen, ATP viability (AID 461;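 active = Her2 level under about 52% in both replicate screens, with viability over 70% of control, limit read from the data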;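 for Her2 level: lower value means less Her2 protein in the cells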;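 for viability: percent of carrier control wells set as 100% viability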). The settings on record: 18-24 h, measured here: SKBR3 viability, ATP luminescence, at 10 µM.
Experiment [2] deals with Receptor tyrosine-protein kinase erbB-2 (Homo sapiens) (UniProt P04626). The description is as above. The settings on record: 18-24 h, at 10 µM, stronger effect = lower value.
Receptor tyrosine-protein kinase erbB-2 (Homo sapiens), sequence (P04626 whole entry, looked up): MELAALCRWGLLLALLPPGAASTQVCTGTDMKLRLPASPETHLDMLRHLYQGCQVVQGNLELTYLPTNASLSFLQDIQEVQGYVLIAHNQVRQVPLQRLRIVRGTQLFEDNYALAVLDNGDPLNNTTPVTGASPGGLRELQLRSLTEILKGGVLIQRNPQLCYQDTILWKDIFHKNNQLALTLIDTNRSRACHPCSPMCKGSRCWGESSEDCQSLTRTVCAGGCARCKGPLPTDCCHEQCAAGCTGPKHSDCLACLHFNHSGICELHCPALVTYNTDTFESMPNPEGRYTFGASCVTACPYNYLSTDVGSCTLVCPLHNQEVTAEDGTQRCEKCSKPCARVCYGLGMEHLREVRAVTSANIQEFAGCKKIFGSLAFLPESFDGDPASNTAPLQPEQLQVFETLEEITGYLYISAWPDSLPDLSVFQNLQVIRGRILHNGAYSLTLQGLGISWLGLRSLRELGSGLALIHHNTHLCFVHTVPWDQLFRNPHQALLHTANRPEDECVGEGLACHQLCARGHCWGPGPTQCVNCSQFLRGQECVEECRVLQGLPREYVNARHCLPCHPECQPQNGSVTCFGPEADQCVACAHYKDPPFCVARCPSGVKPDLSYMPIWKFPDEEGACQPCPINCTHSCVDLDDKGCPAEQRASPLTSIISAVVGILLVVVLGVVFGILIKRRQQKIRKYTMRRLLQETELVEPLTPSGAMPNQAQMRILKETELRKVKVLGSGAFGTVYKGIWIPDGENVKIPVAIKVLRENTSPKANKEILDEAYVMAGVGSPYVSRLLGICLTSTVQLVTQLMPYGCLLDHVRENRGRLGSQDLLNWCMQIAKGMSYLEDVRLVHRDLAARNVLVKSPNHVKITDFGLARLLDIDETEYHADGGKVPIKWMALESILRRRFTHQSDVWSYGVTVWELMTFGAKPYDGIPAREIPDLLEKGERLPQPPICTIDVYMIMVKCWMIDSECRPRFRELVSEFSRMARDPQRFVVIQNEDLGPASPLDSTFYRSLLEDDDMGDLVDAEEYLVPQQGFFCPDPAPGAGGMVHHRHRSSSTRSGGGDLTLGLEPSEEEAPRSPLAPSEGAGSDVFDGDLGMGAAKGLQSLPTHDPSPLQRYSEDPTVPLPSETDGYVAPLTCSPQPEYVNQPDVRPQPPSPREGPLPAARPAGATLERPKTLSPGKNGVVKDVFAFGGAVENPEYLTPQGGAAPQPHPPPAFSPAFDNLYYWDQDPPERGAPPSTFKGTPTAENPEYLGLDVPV
Experiment [3] is described as follows: SK-BR-3 cell growth inhibitors, pilot screen, 24 h, human (AID 572;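 active = viability at or below 10% of carrier control in both of two separate runs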;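 note: compound exposure lasted between 18 and 24 h rather than exactly 24 h; 100% = carrier-treated control wells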). The note with it: SK-BR-3 viability, CellTiter-Glo luminescence, at 10 µM, stronger effect = lower value.
The nature of experiment [4]: HUVEC growth inhibition – cell-based, human, primary screen (AID 575;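 active = viability at or below 30% in both replicate assays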;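 note: 100% = median of untreated cell wells with 0.1% DMSO on each plate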). The settings on record: HUVEC proliferation, CellTiter-Glo luminescence, 72 h; at 10 µM; stronger effect = lower value.
Experiment [5] in a line: growth inhibitors of H69AR lung tumor, primary screen, human, duplicate replicates (AID 580;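 active = viability at or under a set limit in both replicates, limit being median viability minus 3 SD, cut at about 48% in these data, passing the limit was not always enough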;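 note: 100% = mean luminescence of untreated wells and 0% = no signal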). The settings on record: H69AR lung tumor cells viability, ATP luminescence, 72 h; at 10 µM; stronger effect = lower value.
The nature of experiment [6]: reversal of MRP1-mediated doxorubicin resistance, pilot screen, H69AR cells, doxorubicin co-treatment (AID 601;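 active = viability loss from added drug above about 55%, and viability with drug at most 40%, in both replicates, limit read from the data, passing the limit was not always enough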). The settings on record: CellTiter-Glo, 72 h, at 10 µM; for differential viability (reversal): stronger effect = higher value. (Cellular ATP, detected with luciferase, serves as a proxy for viable cell number.)
A short description of experiment [7]: 384-well plate pilot, post-Golgi transport modulator project, inhibition of yeast transport mutant growth (AID 636; in the data active = inhibition above about 31%). The settings on record: absorbance 615 nm, about 18 h, stronger effect = higher value.
A short description of experiment [8]: growth suppression of yeast trafficking mutant, preliminary HTS, modulators of trafficking downstream of Golgi apparatus project, 1536-format plate, OD 615 nm (AID 637). The note with it: yeast transport mutant growth, absorbance 615 nm, 18 h; stronger effect = higher value.
A short description of experiment [9]: OD615 S. cerevisiae growth inhibition, permissive medium, pilot counter-assay, permissive growth control for S. cerevisiae lifespan shortening project (AID 705;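 active = growth inhibition above 25% in both replicates, a cutoff set 3 SD above the mean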). The note with it: OD615, 24 h, at 10 µM, stronger effect = higher value.
The nature of experiment [10]: Restrictive medium S. cerevisiae growth inhibition, OD615, pilot screen of yeast lifespan reduction project, restrictive growth control (AID 706;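 active = growth inhibition above a set limit, 3 SD over mean compound inhibition, in both replicates, cut at about 43% in these data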;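 note: modified DeaD lifespan yeast strain shifted to restrictive glucose medium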). The settings on record: OD615, 48 h, at 10 µM, stronger effect = higher value.
The nature of experiment [11]: viability gain of MRP-1-high H69AR cells under doxorubicin, pilot screen, MRP-1 activator project, CellTiter-Glo, duplicate (AID 807;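 active = viability increase at or above a cutoff of the median across tested compounds plus 3 SD, cut at about 8.5% in these data, passing the limit was not always enough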;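 note: compound pretreatment 18-22 h then 72 h combined with doxorubicin; 0% = doxorubicin alone and 100% = vehicle without doxorubicin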). The note with it: H69AR viability with doxorubicin, CellTiter-Glo luminescence; at 10 µM; stronger effect = higher value.
Experiment [12] in a line: growth suppression of beta-catenin knockout HCT116, pilot screen, human colon tumor cells (AID 823;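 active = cell viability at or below a set limit in both duplicate runs, the limit being the all-compound median minus 4 SD, cut at about 23% in these data, passing the limit was not always enough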;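 note: 0% = wells killed by 20 µM Hyamine and 100% = untreated DMSO cell wells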). The note with it: CellTiter-Glo, 60 h, at 10 µM, stronger effect = lower value.
Experiment [13] is described as follows: growth suppression of PTEN-deleted HCT116, pilot screen, cell-based, HCT116 clonal line, CellTiter-Glo (AID 824;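 active = viability at or below 27.92% in each of two runs, the all-compound median minus 4 SD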;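 note: 0% = 20 µM Hyamine control and 100% = vehicle cell control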). The note with it: 60 h, at 10 µM, stronger effect = lower value.
The nature of experiment [14]: inhibitors of the yeast RAM network, pilot screen, dse1pr::URA3 reporter, 5-FOA selection (AID 869;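 active = inhibition over a set limit, the all-compound mean plus 3 SD, in both replicate runs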;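 note: 0% = DMSO wells with no growth and 100% = 10 µM 1-NA-PP1 with full growth; RAM network block rescues cells from 5-FOA so hits raise OD615 growth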). The note with it: S. cerevisiae dse1pr::URA3 5-FOA growth, OD615, 2 d; at 10 µM; stronger effect = higher value; strain carries analog-sensitive mutant Cbk1 kinase.
A short description of experiment [15]: RAM signaling pathway blockade in yeast – S. cerevisiae, Pdr1DBD-CYC8 efflux-inhibited sensitized strain, primary screen (AID 1298;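 active = RAM network inhibition above 8.4% in each of two replicates, 3 SD over the compound average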;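 note: 0% = DMSO untreated cells without growth and 100% = 10 µM 1-NA-PP1 full growth; higher means more yeast growth rescued from 5-FOA killing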). The settings on record: S. cerevisiae cbk1-as DSE1-URA3 strain, 5-FOA growth OD615, 2 d; at 50 µM; stronger effect = higher value.
The mark [16] stands for this setting: H69AR cells + 2 uM doxorubicin, measured here: viability with 2 uM doxorubicin, stronger effect = lower value.
[17] abbreviates: H69AR cells, compound alone cytotoxicity.

In general, viability refers to a read-out of living cells in per cent, often relative to untreated cells. As a reminder, the inhibition is the change of the read-out against control, counted positive when it falls. As for `CCOCC(=O)Nc1nc2c(s1)C(=O)CC(C)(C)C2`, the viability is 80.5% in experiment [1]; 80.5% (inactive) in experiment [3]; 97% (inactive) in experiment [4]; 83.7% (inactive) in [5]; 90.3% in experiment [6] (setting [16]); 83.7% in experiment [6] (setting [17]). Moreover, the viability in experiment [12] was 97.3% (inactive); in [13] it was 93% (inactive). The Her2 level in experiment [2] is 108% (inactive). Moreover, the differential viability (reversal) in experiment [6] (H69AR cells + 2 uM doxorubicin) is -6.59% (inactive). Moreover, the inhibition in experiment [7] is -7.73% (inactive); in experiment [8], 1.5% (inactive); in [14], 2.79% (inactive). In addition, the growth inhibition is -16.7% (inactive) in [9] and -21% (inactive) in [10]. For the same molecule, the viability increase in [11] was -2.68% (inactive). Moreover, the RAM network inhibition in experiment [15] was 0.05% (inactive).
Turning to `CCn1cc(SCC(=O)Nc2cc(C)on2)c2ccccc21`, the viability in experiment [1] is 110%; in experiment [3], 110% (inactive); in experiment [4], 89.4% (inactive); in experiment [5] it was 84% (inactive); in experiment [6] (setting [16]), 80.5%; in experiment [6] (setting [17]) it was 84%. The viability in [12] and in [13] was 92.3% (inactive) in each case. For the same molecule, the Her2 level in experiment [2] was 84% (inactive). Besides, in experiment [6] (H69AR cells + 2 uM doxorubicin), the differential viability (reversal) was 3.56% (inactive). Also, the inhibition in experiment [7] was -4.13% (inactive); in experiment [8], -1.15% (inactive); in [14], 1.87% (inactive). Also, the values for the growth inhibition in [9] and in experiment [10] were -5.85% (inactive) and -7.99% (inactive), respectively. Also, the viability increase in [11] is 1.09% (inactive). Further, the RAM network inhibition in experiment [15] is 2.85% (inactive).
Turning to `COc1ccc(-c2nc(CS(=O)CC(=O)NCc3ccccn3)c(C)o2)cc1` (stereo not given), the viability was 103% in [1]; 103% (inactive) in [3]; 92.9% (inactive) in [4]; 92.9% (inactive) in [5]; 84.8% in experiment [6] (setting [16]); 92.9% in experiment [6] (setting [17]). The viability in experiment [12] was 95.9% (inactive); in experiment [13], 98.5% (inactive). Moreover, the Her2 level in experiment [2] was 92.5% (inactive). Also, the differential viability (reversal) in experiment [6] (H69AR cells + 2 uM doxorubicin) was 8.14% (inactive). In addition, the inhibition is -3.47% (inactive) in experiment [7], -2.46% (inactive) in [8] and 1.57% (inactive) in experiment [14]. The growth inhibition was -3.15% (inactive) in experiment [9] and 18% (inactive) in experiment [10]. Also, the viability increase in [11] is -1.58% (inactive). For the same molecule, the RAM network inhibition in experiment [15] was 5.75% (inactive).
On to `CCOc1ccc(CCN2C(=O)C3C4C=CC(C4)C3C2=O)cc1OCC` (stereo not given), for which the viability in experiment [1] was 96%; in experiment [3], 96% (inactive); in experiment [4], 97.7% (inactive); in experiment [5] it was 87.9% (inactive); in [6] (setting [16]), 83.4%; in experiment [6] (setting [17]), 87.9%. In addition, the viability in experiment [12] was 102% (inactive); in [13], 101% (inactive). In experiment [2], the Her2 level is 93.5% (inactive). Further, the differential viability (reversal) in experiment [6] (H69AR cells + 2 uM doxorubicin) is 4.56% (inactive). Besides, the inhibition in experiment [7] is -6.27% (inactive); in experiment [8] it was -1.67% (inactive); in experiment [14], 1.38% (inactive). The growth inhibition is 0.49% (inactive) in experiment [9] and 3.99% (inactive) in [10]. Besides, the viability increase in experiment [11] is -0.38% (inactive). Further, the RAM network inhibition in experiment [15] was 1.5% (inactive).
`CC(=O)Nc1ccc(S(=O)(=O)Nc2nc3c(s2)CCCC3)cc1`: the viability in [1] was 106%; in [3], 106% (inactive); in experiment [4] it was 106% (inactive); in [5], 99.5% (inactive); in experiment [6] (setting [16]), 88%; in experiment [6] (setting [17]) it was 99.5%. In addition, the viability in experiment [12] was 95.1% (inactive); in experiment [13] it was 90.7% (inactive). The Her2 level in [2] was 103% (inactive). Moreover, in [6] (H69AR cells + 2 uM doxorubicin), the differential viability (reversal) is 11.5% (inactive). In addition, the inhibition in [7] was -8.93% (inactive); in experiment [8] it was -9.52% (inactive); in experiment [14], 1.9% (inactive). Also, the growth inhibition in experiment [9] is 4.96% (inactive); in experiment [10], 12.8% (inactive). Further, the viability increase in experiment [11] is -1.41% (inactive). Besides, the RAM network inhibition in experiment [15] was 2.5% (inactive).
